Source: the supplement of paper PMC12669032

Tested on: Lactobacillus paracasei
Assay: growth AUC relative to DMSO control (median of replicates) (fraction); higher = more growth (less inhibition), active = hit call of the paper
Settings: 20 µM; 24 h;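 active = AUC reduced over 20% with Padj below 0.05 in at least 2 of 3 replicates; inactive = otherwise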
How it was run: (§1)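 In round-bottom 96-well plates sealed with pierced gas-permeable seals, gut bacterial monocultures in mGAM were grown anaerobically at 37 °C from OD600 0.05 with 20 µM compound (1% DMSO). OD600 readings were taken hourly for 24 h, and the minimum OD was set to 0. Area under the growth curve was then normalised to the plate median of solvent-only wells, or to row and column medians on the industrial chemical plate. The value given is the median of three biological replicates grown on separate days.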

| Structure (SMILES) | growth AUC |
| --- | --- |
| O=C(O)C1(O)c2ccccc2-c2ccc(Cl)cc21 (stereo not drawn) | 0.997 (inactive) |
| O=C(O)C(F)(F)C(F)(F)C(F)(F)C(F)(F)C(F)(F)C(F)(F)C(F)(F)F | 0.966 (inactive) |
| COP(=O)(OC)OC=C(Cl)Cl | 1.04 (inactive) |
| CCCN(CC)CC1COC2(CCC(C(C)(C)C)CC2)O1 (stereo not drawn) | 0.947 (inactive) |
| CCOP(=O)(SC(C)CC)N1CCSC1=O (stereo not drawn) | 1.01 (inactive) |
| O=NN(CCO)CCO | 1.01 (inactive) |
| CSc1nc(N=[N+]=[N-])nc(NC(C)C)n1 | 0.938 (inactive) |
| COP(=O)(OC)Oc1ccc(S(C)=O)c(C)c1 (stereo not drawn) | 0.975 (inactive) |
| O=C(Nc1ccccc1)N(Cc1ccc(Cl)cc1)C1CCCC1 | 1.06 (inactive) |
| CC(C)OC(=O)C(C(=O)OC(C)C)=C1SCCS1 | 0.98 (inactive) |
| CCC(C)[C@H]1O[C@]2(C=C[C@@H]1C)C[C@@H]1C[C@@H](C/C=C(\C)[C@@H](O[C@H]3C[C@H](OC)[C@@H](O[C@H]4C[C@H](OC)[C@@H](O)[C@H](C)O4)[C@H](C)O3)[C@@H](C)/C=C/C=C3\CO[C@@H]4[C@H](O)C(C)=C[C@@H](C(=O)O1)[C@]34O)O2.CO[C@H]1C[C@H](O[C@H]2[C@H](C)O[C@@H](O[C@@H]3/C(C)=C/C[C@@H]4C[C@@H](C[C@]5(C=C[C@H](C)[C@@H](C(C)C)O5)O4)OC(=O)[C@@H]4C=C(C)[C@@H](O)[C@H]5OC/C(=C\C=C\[C@@H]3C)[C@]54O)C[C@@H]2OC)O[C@@H](C)[C@@H]1O (stereo partly drawn) | 0.899 (inactive) |
| CCCN(CCC)c1c([N+](=O)[O-])cc(C(C)C)cc1[N+](=O)[O-] | 1.09 (inactive) |
| Nc1ccncc1 | 1 (inactive) |
| CCCSP(=O)(OCC)SCCC | 0.96 (inactive) |
| BrCCBr | 1 (inactive) |
| CCCC(Cn1cncn1)c1ccc(Cl)cc1Cl (stereo not drawn) | 0.987 (inactive) |
| Nc1nc(N)nc(NC2CC2)n1 | 0.959 (inactive) |
| C#CC(C)(C)NC(=O)c1cc(Cl)cc(Cl)c1 | 1.03 (inactive) |
| Oc1ccc(Cl)cc1 | 1 (inactive) |
| CNC(=O)Oc1cccc2c1OC(C)(C)O2 | 0.984 (inactive) |

| Structure (SMILES) | growth AUC |
| --- | --- |
| CCNc1nc(Cl)nc(NC(C)(C)C#N)n1 | 0.968 (inactive) |
| ClC1=C(Cl)C(Cl)(C2(Cl)C(Cl)=C(Cl)C(Cl)=C2Cl)C(Cl)=C1Cl | 0.987 (inactive) |
| COP(=O)(OC)Oc1ccc(S(C)(=O)=O)c(C)c1 | 0.971 (inactive) |
| CC(C)(C)C(O)C(Oc1ccc(-c2ccccc2)cc1)n1cncn1 (mixture of isomers) | 0.958 (inactive) |
| CC(C)(C)N(NC(=O)c1ccc(Cl)cc1)C(=O)c1ccccc1 | 1.1 (inactive) |
| Cc1ccccc1[N+](=O)[O-] | 0.999 (inactive) |
| CCN(CC)C(=O)C(C)Oc1cccc2ccccc12 (stereo not drawn) | 0.977 (inactive) |
| CCN(CC)C(=O)SCc1ccc(Cl)cc1 | 0.879 (inactive) |
| CNC(=O)ON=C(CS(C)=O)C(C)(C)C (stereo not drawn) | 0.999 (inactive) |
| COP1(=S)OCc2ccccc2O1 (stereo not drawn) | 0.997 (inactive) |
| O=C(O)C(Cl)Cl | 1.05 (inactive) |
| N#CN=C1SCCN1Cc1ccc(Cl)nc1 | 0.963 (inactive) |
| CC(C)NC(=O)N1CC(=O)N(c2cc(Cl)cc(Cl)c2)C1=O | 0.991 (inactive) |
| O=[N+]([O-])c1ccccc1 | 0.994 (inactive) |
| [Cl][Sn]([c]1ccccc1)([c]1ccccc1)[c]1ccccc1 | 0.83 (inactive) |
| Nc1ncn[nH]1 | 0.995 (inactive) |
| CC(C)OC(=O)C(O)(c1ccc(Br)cc1)c1ccc(Br)cc1 | 0.981 (inactive) |
| CNC1=C(c2cccc(C(F)(F)F)c2)C(=O)C(c2ccccc2)O1 (stereo not drawn) | 0.781 (inactive) |
| O=c1oc2ccccc2c(O)c1C1CC(c2ccc(-c3ccc(Br)cc3)cc2)Cc2ccccc21 (stereo not drawn) | 0.714 (active) |

Tested on: Odoribacter splanchnicus
Assay: as above
Settings: 20 µM; 24 h
How it was run: as §1

| Structure (SMILES) | growth AUC |
| --- | --- |
| O=C(O)C1(O)c2ccccc2-c2ccc(Cl)cc21 (stereo not drawn) | 1.01 (inactive) |
| O=C(O)C(F)(F)C(F)(F)C(F)(F)C(F)(F)C(F)(F)C(F)(F)C(F)(F)F | 0.979 (inactive) |
| COP(=O)(OC)OC=C(Cl)Cl | 1.01 (inactive) |
| CCCN(CC)CC1COC2(CCC(C(C)(C)C)CC2)O1 (stereo not drawn) | 0.978 (inactive) |
| CCOP(=O)(SC(C)CC)N1CCSC1=O (stereo not drawn) | 1.04 (inactive) |
| O=NN(CCO)CCO | 1.13 (inactive) |
| CSc1nc(N=[N+]=[N-])nc(NC(C)C)n1 | 1.02 (inactive) |
| COP(=O)(OC)Oc1ccc(S(C)=O)c(C)c1 (stereo not drawn) | 1.02 (inactive) |
| O=C(Nc1ccccc1)N(Cc1ccc(Cl)cc1)C1CCCC1 | 1.03 (inactive) |
| CC(C)OC(=O)C(C(=O)OC(C)C)=C1SCCS1 | 0.995 (inactive) |
| CCC(C)[C@H]1O[C@]2(C=C[C@@H]1C)C[C@@H]1C[C@@H](C/C=C(\C)[C@@H](O[C@H]3C[C@H](OC)[C@@H](O[C@H]4C[C@H](OC)[C@@H](O)[C@H](C)O4)[C@H](C)O3)[C@@H](C)/C=C/C=C3\CO[C@@H]4[C@H](O)C(C)=C[C@@H](C(=O)O1)[C@]34O)O2.CO[C@H]1C[C@H](O[C@H]2[C@H](C)O[C@@H](O[C@@H]3/C(C)=C/C[C@@H]4C[C@@H](C[C@]5(C=C[C@H](C)[C@@H](C(C)C)O5)O4)OC(=O)[C@@H]4C=C(C)[C@@H](O)[C@H]5OC/C(=C\C=C\[C@@H]3C)[C@]54O)C[C@@H]2OC)O[C@@H](C)[C@@H]1O (stereo partly drawn) | 1.07 (inactive) |
| CCCN(CCC)c1c([N+](=O)[O-])cc(C(C)C)cc1[N+](=O)[O-] | 0.989 (inactive) |
| Nc1ccncc1 | 0.974 (inactive) |
| CCCSP(=O)(OCC)SCCC | 0.986 (inactive) |
| BrCCBr | 1.06 (inactive) |
| CCCC(Cn1cncn1)c1ccc(Cl)cc1Cl (stereo not drawn) | 0.962 (inactive) |
| Nc1nc(N)nc(NC2CC2)n1 | 1.04 (inactive) |
| C#CC(C)(C)NC(=O)c1cc(Cl)cc(Cl)c1 | 1.06 (inactive) |
| Oc1ccc(Cl)cc1 | 1.01 (inactive) |
| CNC(=O)Oc1cccc2c1OC(C)(C)O2 | 1.02 (inactive) |

| Structure (SMILES) | growth AUC |
| --- | --- |
| CCNc1nc(Cl)nc(NC(C)(C)C#N)n1 | 0.985 (inactive) |
| ClC1=C(Cl)C(Cl)(C2(Cl)C(Cl)=C(Cl)C(Cl)=C2Cl)C(Cl)=C1Cl | 1 (inactive) |
| COP(=O)(OC)Oc1ccc(S(C)(=O)=O)c(C)c1 | 1.02 (inactive) |
| CC(C)(C)C(O)C(Oc1ccc(-c2ccccc2)cc1)n1cncn1 (mixture of isomers) | 0.952 (inactive) |
| CC(C)(C)N(NC(=O)c1ccc(Cl)cc1)C(=O)c1ccccc1 | 0.988 (inactive) |
| Cc1ccccc1[N+](=O)[O-] | 0.994 (inactive) |
| CCN(CC)C(=O)C(C)Oc1cccc2ccccc12 (stereo not drawn) | 0.96 (inactive) |
| CCN(CC)C(=O)SCc1ccc(Cl)cc1 | 0.937 (inactive) |
| CNC(=O)ON=C(CS(C)=O)C(C)(C)C (stereo not drawn) | 1.02 (inactive) |
| COP1(=S)OCc2ccccc2O1 (stereo not drawn) | 1.04 (inactive) |
| O=C(O)C(Cl)Cl | 0.997 (inactive) |
| N#CN=C1SCCN1Cc1ccc(Cl)nc1 | 1.02 (inactive) |
| CC(C)NC(=O)N1CC(=O)N(c2cc(Cl)cc(Cl)c2)C1=O | 1 (inactive) |
| O=[N+]([O-])c1ccccc1 | 1.08 (inactive) |
| [Cl][Sn]([c]1ccccc1)([c]1ccccc1)[c]1ccccc1 | 0.0358 (active) |
| Nc1ncn[nH]1 | 1.03 (inactive) |
| CC(C)OC(=O)C(O)(c1ccc(Br)cc1)c1ccc(Br)cc1 | 1.05 (inactive) |
| CNC1=C(c2cccc(C(F)(F)F)c2)C(=O)C(c2ccccc2)O1 (stereo not drawn) | 1.07 (inactive) |
| O=c1oc2ccccc2c(O)c1C1CC(c2ccc(-c3ccc(Br)cc3)cc2)Cc2ccccc21 (stereo not drawn) | 0.99 (inactive) |
